System: Vero E6 infected with SARS-CoV-2
Assay: inhibition of SARS-CoV-2 cytopathic effect; higher = more antiviral protection, active = above 15
Conditions: 48 h

Measured: inhibition of SARS-CoV-2 cytopathic effect

CCn1c(=O)c(-c2ccc(Cl)cc2Cl)cc2cnc(Nc3ccc(N4CCNCC4)c(F)c3)nc21
inactive: 1 nM -1.29% | 8.33 nM -2.53% | 100 nM -1.93% | 833.33 nM -6.85% | 10000 nM -4.65%

FC(F)c1nc2ccccc2n1-c1nc(N2CCOCC2)nc(N2CCOCC2)n1
inactive: 1 nM -2.17% | 8.33 nM -0.7% | 100 nM 0.03% | 833.33 nM -2.96% | 10000 nM -6.67%

O=C([O-])C(O)[C@H](O)[C@@H](O)[C@H](O)[C@H](O)CO.O=C([O-])C(O)[C@H](O)[C@@H](O)[C@H](O)[C@H](O)CO.[Ca+2] (stereo not given in full) [calcium-gluceptate]
inactive: 1 nM -7.86% | 8.33 nM -1.7% | 100 nM -4.55% | 833.33 nM -3.31% | 10000 nM -3.66%

CCOC(=O)c1cc(C#N)c(N2CCC(C(=O)NS(=O)(=O)Cc3ccccc3)CC2)nc1C
inactive: 1 nM 3.08% | 8.33 nM 2.38% | 100 nM 0.44% | 833.33 nM 1.19% | 10000 nM -2.86%

CC(=O)O[C@H]1C[C@@H]2CC[C@@H]3[C@H](CC[C@@]4(C)[C@H]3C[C@H]([N+]3(C)CCCCC3)[C@@H]4OC(C)=O)[C@@]2(C)C[C@@H]1[N+]1(C)CCCCC1 [pancuronium]
inactive: 1 nM -2.97% | 8.33 nM -1.22% | 100 nM -0.15% | 833.33 nM -0.93% | 10000 nM -1.28%

CS(=O)(=O)c1cccc(CNc2nc(Nc3ccc4c(c3)CCC(=O)N4)ncc2C(F)(F)F)c1
inactive: 1 nM -1.14% | 8.33 nM -1.29% | 100 nM 0.06% | 833.33 nM 1.33% | 10000 nM -3.75%
